Only some compounds are listed: those with a hit (about 8.7% of all), similar ones and a draw of the others.
JMJD2A Tudor: qHTS Assay for Inhibitors of JMJD2A-Tudor Domain; Lysine-specific demethylase 4A (Homo sapiens), O75164; Potency, µM (titrated, usually from 114 µM), for the others: top-dose activity change, negative = inhibition, usual class: inhibitors; AID 504339, 2011; AlphaScreen JMJD2A-Tudor / H3K4me3 peptide binding; 4.4% of 390,000 active; further: on the % scale 0 is the no-effect control and ±100 the full control effect; nearly all actives have a fitted effect of over 50% in size
ALOX12 inh: Primary qHTS assay for inhibitors of human arachidonate 12S-lipoxygenase (ALOX12): Round 2; Potency, µM (top dose mostly 108 µM), for the others: top-dose activity change, negative = inhibition, actives largely listed as inhibitors; Polyunsaturated fatty acid lipoxygenase ALOX12 (Homo sapiens), P18054; 1.1% of 580,000 active; purified 12hLO, xylenol orange hydroperoxide absorbance; AID 1671190, 2021; further: on the % scale 0 is the no-effect control and ±100 the full control effect
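Purified human 12hLO at 150 nM in 25 mM Hepes, 0.01% Triton X-100, pH 7.0, preincubated 15 min at room temperature with compound. Reaction started with 40 uM arachidonic acid, 30 min at room temperature. Hydroperoxide measured by Fe-xylenol orange, 573/405 nm absorbance ratio.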
BAZ2B inh: qHTS Assay for Inhibitors of BAZ2B | AlphaScreen BAZ2B-H3K14Ac peptide displacement | 4.4% of 360,000 active | Potency, µM (doses to about 114 µM), without a hit: top-dose activity change, negative = inhibition, usual class: inhibitors | Bromodomain adjacent to zinc finger domain protein 2B (Homo sapiens), Q9UIF8; further: on the % scale 0 is the no-effect control and ±100 the full control effect; nearly all actives have a fitted effect of over 60% in size
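BAZ2B 50 nM plus b-H3(5-23)K14Ac 50 nM, PBS pH 7.4/0.01% Tween-20, 30 min RT; compound added (max 110 uM), 30 min RT; streptavidin donor/Ni-chelate acceptor beads 10 ug/mL final, 20 min dark; AlphaScreen read.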
HP1b chromo inh: HTS for Inhibitors of HP1-beta Chromodomain Interactions with Methylated Histone Tails; Chromobox protein homolog 1 (Homo sapiens), P83916; AlphaScreen HP1-beta / biotin-H3K9me3 peptide binding; Potency, µM (series often up to 114 µM), without a hit: at the highest dose activity change, negative = inhibition, usual class: inhibitors; 0.56% of 390,000 active; AID 540317, 2011; further: nearly all actives have a fitted effect of over 70% in size
Target sequence (P83916 whole entry, looked up): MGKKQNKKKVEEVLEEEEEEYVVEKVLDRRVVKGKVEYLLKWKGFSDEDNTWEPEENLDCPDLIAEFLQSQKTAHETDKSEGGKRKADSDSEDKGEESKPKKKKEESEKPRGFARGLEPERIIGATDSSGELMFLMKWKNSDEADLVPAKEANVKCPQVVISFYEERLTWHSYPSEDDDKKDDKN
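Compound inhibition of the preformed complex between 50 nM HP1-beta and 50 nM biotinylated H3K9me3 peptide was read by AlphaScreen. Buffer was PBS pH 7.4 with 0.01% Tween-20. Incubations ran 30 min at room temperature, with 10 ug/mL donor/acceptor beads.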
G9a inh: qHTS Assay for Inhibitors of Histone Lysine Methyltransferase G9a | 8.8% of 350,000 active | Potency, µM (series often up to 102 µM), for inactives: at the top dose activity, negative = inhibition, hits mostly inhibitors | G9a H3K9 monomethylation, AlphaScreen, 2 h | Histone-lysine N-methyltransferase EHMT2 (Homo sapiens), Q96KQ7 | AID 504332, 2011; further: on the % scale 0 is the no-effect control and ±100 the full control effect; nearly all actives have a fitted effect of over 75% in size
Target sequence (Q96KQ7 913-1193 limits assumed): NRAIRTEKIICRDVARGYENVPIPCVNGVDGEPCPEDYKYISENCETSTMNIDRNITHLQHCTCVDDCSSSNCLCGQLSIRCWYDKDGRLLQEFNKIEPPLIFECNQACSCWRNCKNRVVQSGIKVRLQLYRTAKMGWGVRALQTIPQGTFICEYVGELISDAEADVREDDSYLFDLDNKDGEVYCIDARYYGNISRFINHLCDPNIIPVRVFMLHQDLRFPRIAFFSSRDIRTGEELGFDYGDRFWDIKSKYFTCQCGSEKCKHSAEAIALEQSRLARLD
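Enzyme 20 nM + cpd, 15 min RT; add b-H3K9 pep 500 nM / SAM 20 uM; 2 h RT; anti-H3K9me1 Ab 0.5 ug/mL + SA donor / anti-rabbit acceptor beads 20 ug/mL each, 10 min; AlphaScreen read.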
Sfp PPTase inh: qHTS Assay for Inhibitors of Bacillus subtilis Sfp phosphopantetheinyl transferase (PPTase) | 3.5% of 310,000 active | Potency, µM, for the others: largest response in the series, negative = inhibition, hits mostly inhibitors | Biochemical Sfp PPTase activity, qHTS | 4'-phosphopantetheinyl transferase ffp (Bacillus subtilis), Q9F4F7;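 further: the enzyme is Sfp with the accession as filed and its product quenches rhodamine fluorescence; 0% = enzyme reaction without inhibitor and -100% = no enzyme wells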
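Compounds were incubated with enzyme (final 15 nM) for 15 min at room temperature before substrate addition started the reaction. Fluorescence at 525 nm excitation, 598 nm emission was recorded immediately and after 30 minutes.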
* hit, by the source's call; [ ] = dose if it differs, or a comment. The call rests on the fitted dose curve; in most records, active means well fitted curve in the direction sought with a large enough effect; inconclusive means small, poorly fitted or top-dose-only effect, or another doubt; inactive means no such curve, though single readings can be large; an effect the other way counts as inactive or inconclusive. Potency means the concentration at half of the fitted maximal effect.

How did COc1ccc(S(=O)(=O)Nc2c(C(=O)O)[nH]c3ccccc23)cc1 do in these assays?
JMJD2A Tudor: -27%; ALOX12 inh: inconclusive; BAZ2B inh: -18%; HP1b chromo inh: 72%; G9a inh: 45µM*; Sfp PPTase inh: 21%

Results for O=C(Nn1c(-c2ccncc2)nc2ccccc2c1=O)c1ccc(Br)cc1 ?
JMJD2A Tudor: -13%; ALOX12 inh: -1%; BAZ2B inh: -18%; HP1b chromo inh: 15%; G9a inh: 15%[59 µM]; Sfp PPTase inh: 3%

How did CCOC(=O)c1ccc(NS(=O)(=O)c2cc3c(cc2C)NC(=O)CO3)cc1 do in these assays?
JMJD2A Tudor: inconclusive; ALOX12 inh: inconclusive; BAZ2B inh: -17%; HP1b chromo inh: 4%; G9a inh: 50µM*; Sfp PPTase inh: 1%

What do the screens show for `Cc1nnc2sc(-c3csc4c3CCCC4)nn12`?
JMJD2A Tudor: -21%; ALOX12 inh: -8%; BAZ2B inh: 1%; HP1b chromo inh: 12%; G9a inh: -16%[12.7 µM]; Sfp PPTase inh: 1%

What do the screens show for `CCOC(=O)C1CCN(Cc2cccc(OCc3ccccc3)c2)CC1`?
JMJD2A Tudor: 8.9µM*; ALOX12 inh: -59%; BAZ2B inh: -12%; HP1b chromo inh: inconclusive; G9a inh: inconclusive; Sfp PPTase inh: -13%

What do the screens show for `Cn1cccc1/C=C1\SC(=Nc2cccc(O)c2)NC1=O`?
JMJD2A Tudor: inconclusive; ALOX12 inh: 0%; BAZ2B inh: 25µM*; HP1b chromo inh: inconclusive; Sfp PPTase inh: -20%

Results for CC(C)(C)c1ccc(/C=N/OCC(=O)Nc2ccc(SC(F)F)cc2)cc1 ?
ALOX12 inh: 1%

Results for O=C(CSc1nnnn1Cc1ccccc1)N1N=C(c2cc3ccccc3o2)CC1c1ccco1 (centres undefined) ?
ALOX12 inh: -15%

How did COc1ccc2ccc(OC(=O)/C=C/c3csc(C)n3)cc2c1 do in these assays?
ALOX12 inh: 9%

Results for Cc1noc2nc(C(=O)O)nc(N3CCCCC3)c12 ?
JMJD2A Tudor: 40µM*; ALOX12 inh: -7%; BAZ2B inh: inconclusive; HP1b chromo inh: 7%; G9a inh: 13µM*

Results for CCN(CC(=O)NCc1ccc(Cl)cc1)C(=O)c1ccc(C#N)cc1 ?
JMJD2A Tudor: -6%; ALOX12 inh: -18%; BAZ2B inh: -6%; HP1b chromo inh: 32%; G9a inh: 40µM*; Sfp PPTase inh: -1%

Results for Cc1ccccc1[S+](=O)([O-])N1CCC2(CC1)OCCN(Cc1ccccc1)C2=O ?
ALOX12 inh: -6%[176 µM]

What do the screens show for `CCOc1ccc(NC(=O)CCS(=O)(=O)c2ccc3c(c2)CCN3C(=O)CC)cc1`?
ALOX12 inh: 13%

How did COc1cc(F)ccc1-c1nc(-c2c(C)noc2C)cc2[nH]c(C)cc12 do in these assays?
ALOX12 inh: 0%[176 µM]

Results for CCOC(=O)CSC1=C(C#N)C(=O)NC2(CCCCC2)S1 ?
JMJD2A Tudor: 45µM*; ALOX12 inh: inconclusive; BAZ2B inh: 13µM*; HP1b chromo inh: 71µM*; G9a inh: 32µM*; Sfp PPTase inh: 50µM*

Results for CC(=O)C1=C(C)NC(SCC(N)=O)=C(C#N)C1c1ccco1 (centres undefined) ?
JMJD2A Tudor: -15%; ALOX12 inh: 0%; BAZ2B inh: inconclusive; HP1b chromo inh: 33%; G9a inh: inconclusive; Sfp PPTase inh: 89µM*

What do the screens show for `CCCCNc1nc(-c2c(N)n(CCC)c(=O)n(C)c2=O)cs1`?
ALOX12 inh: -46%

How did CCCC(=O)Nc1ccc(C(=O)NNC(=S)NC(=O)c2cccs2)cc1 do in these assays?
JMJD2A Tudor: -24%; ALOX12 inh: -10%; BAZ2B inh: 1%; HP1b chromo inh: 29%; G9a inh: 5%[0.0925 µM]; Sfp PPTase inh: 7%

How did O=[N+]([O-])c1cccc(NN=Nc2ccccc2)c1 do in these assays?
JMJD2A Tudor: inconclusive; ALOX12 inh: 16µM*; BAZ2B inh: inconclusive; HP1b chromo inh: -11%; G9a inh: 45µM*; Sfp PPTase inh: -10%

How did COc1cc(OC)c(OC)cc1/C=C1/Cc2ccccc2C1=O do in these assays?
JMJD2A Tudor: -22%; ALOX12 inh: 0%; BAZ2B inh: 4%; HP1b chromo inh: 82%; G9a inh: -9%[2.33 µM]; Sfp PPTase inh: 11%

How did CCCn1c(CCC(=O)O)ccc1-c1ccccc1 do in these assays?
JMJD2A Tudor: 35µM*; ALOX12 inh: -10%; BAZ2B inh: -1%; HP1b chromo inh: inconclusive; G9a inh: 5%[59 µM]; Sfp PPTase inh: -26%

Results for CCCCc1nnc(NC(=O)CCS(=O)(=O)Cc2ccccc2)s1 ?
JMJD2A Tudor: 1%; ALOX12 inh: inactive; BAZ2B inh: -2%; HP1b chromo inh: 22%; G9a inh: inconclusive; Sfp PPTase inh: 6%

What do the screens show for `CCOC(=O)c1ccc(NC(=S)NCCc2ccccc2F)cc1`?
JMJD2A Tudor: 3%; ALOX12 inh: 40µM*; BAZ2B inh: -2%; HP1b chromo inh: 14%; G9a inh: -11%[59 µM]; Sfp PPTase inh: 21%

What do the screens show for `O=C(N1CCN(c2ccccc2)CC1)C1(CCO)CC12CCOCC2` (centres undefined)?
ALOX12 inh: 38%

What do the screens show for `COc1ccc(CNc2ccc(C)cc2)cc1Br`?
JMJD2A Tudor: -36%[57.1 µM]; ALOX12 inh: 0%; BAZ2B inh: 50µM*; HP1b chromo inh: inconclusive; G9a inh: inconclusive; Sfp PPTase inh: -14%

Screening data (PubChem BioAssay)
